Experimental data reported in PubChem BioAssay AID893 (National Center for Advancing Translational Sciences (NCATS), 2007).
Out of some 75,000 compounds screened, about 5,700 (7.6%) were called active. Entries that show only a call come without a potency. Not shown: some 7% with an inconclusive outcome. This is one part of a sample in which actives are shown more often than they occur. A number with no mark means an inactive call. Calls follow the shape of the dose curve; as a rule, active = well fitted inhibition curve with a large enough effect; inconclusive = small, poorly fitted or top-dose-only effect; inactive = no such curve, though single readings can be large or run the other way.

Target: 3-hydroxyacyl-CoA dehydrogenase type-2 (Homo sapiens) (UniProt Q99714)
Test: qHTS Assay for Inhibitors of HSD17B4, hydroxysteroid (17-beta) dehydrogenase 4;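 also: the protocol describes HADH2 (HSD17B10) and not the HSD17B4 of the title; nearly all actives have a fitted effect of over 70% in size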
Details: recombinant HSD17B10, NADH fluorescence kinetic; series mostly up to 57.1 µM
Summary of the method: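 His-tagged E. coli-expressed HADH2 at 20 nM in 100 mM Tris-HCl pH 9.0 with 0.01 % Tween-20, preincubated 15 min with compound at room temperature. Reaction with 1 mM NAD+ and 90 uM beta-hydroxybutyryl coenzyme A; NADH fluorescence (360/450 nm) read kinetically over 4 min, last minus first point.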
Potency is read from the fitted curve at half-maximal effect.

Row | Compound | Potency | activity change, negative = inhibition
1 | C=C(C)Cn1c(SCC(=O)NCc2ccco2)nc2sc3c(c2c1=O)CCC3 | inactive | –
2 | c1ccc(Nc2nc(-c3ccncc3)cs2)nc1 | inactive | –
3 | O=C(COC(=O)c1ccccc1C(=O)c1ccccc1)c1ccco1 | inactive | –
4 | O=C(C1CCCO1)N(Cc1ccccc1)c1ccccc1 (stereo not given) | inactive | –
5 | Cc1cc(C)nc(N2CCN(c3ncnc4c3oc3ccccc34)CC2)n1 | inactive | –
6 | O=C(CC1OC(=O)c2ccccc21)NC1CCCCC1 (stereo not given) | inactive | –
7 | CCC1CCCCN1CCNS(=O)(=O)c1ccc2c(c1)CCN2C(C)=O (stereo not given) | inactive | –
8 | CCOC(=O)c1cc2cc(C)ccc2[nH]1 | inactive | –
9 | CCOC(=O)c1nnn(-c2nonc2OC)c1-c1ccccc1 | inactive | –
10 | Cc1cc(N(C)C)cc(C)[n+]1[O-] | inactive | –
11 | COc1cc(C(O)c2nc3ccccc3n2C)cc(OC)c1OC (stereo not given) | inactive | –
12 | Cc1ccc2c(C(=O)CN3CCCC3)c(C)[nH]c2c1 | inactive | –
13 | COc1ccc(-c2nc(SCC(=O)N3CCOCC3)n[nH]2)cc1 | inactive | –
14 | C=C(C)C1CC=C(CO)CC1 (stereo not given) | inactive | –
15 | CCOC(=O)c1ccc2[nH]c(C)c(CN3CCN(C)CC3)c(=O)c2c1 | inactive | –
16 | O=C(c1cccc(S(=O)(=O)N2CCOCC2)c1)N1CCOCC1 | inactive | –
17 | O=Cc1c(Cl)cccc1Cl | inactive | –
18 | N#Cc1nc(COc2ccc(-c3ccccc3)cc2)oc1NCc1cccnc1 | inactive | –
19 | CCCCNC(=O)CSc1nccn1Cc1ccccc1 | inactive | –
20 | CSC1=NCCN1C(=O)c1ccc(S(=O)(=O)N2CCOCC2)cc1 | inactive | –
21 | Cc1cc(NC(=O)CN2CCC(O)(c3cccc(F)c3)CC2)no1 | inactive | –
22 | COC1C[C@@H](O[C@@H]2C(C)C(=O)OC(C)C(C)C(O)C(C)C(=O)[C@@]3(CO3)CC(C)C(OC3OC(C)CC(N(C)C)C3O)C2C)OC(C)[C@@H]1O (stereo not given in full) | inactive | –
23 | CCCC[C@@H]1C[C@H]1C(NC(=O)c1ccc(-c2ccccc2)cc1)c1ccc(-c2ccccc2)cc1 (stereo not given in full) | inactive | –
24 | COc1c(F)c(F)c(-c2csc(N)n2)c(F)c1F | inactive | –
25 | COc1ccc(C2CC(c3ccccc3)Nc3ncnn32)cc1 (stereo not given) | inactive | –
26 | CCc1ccc(NC(=O)CSc2nnc(-c3cnccn3)n2Cc2ccco2)cc1 | inactive | –
27 | ON=C1/C(=N\O)CC2(C/C1=N/O)OCCO2 | inactive | –

Row | Compound | Potency | activity change, negative = inhibition
28 | O=C(Nc1cnn(Cc2ccc(Cl)cc2)c1)C1CCCC1 | inactive | –
29 | COc1ccc(-c2cc3ccc(OCc4nn[nH]n4)cc3oc2=O)cc1 | 25.1 µM (active) | –
30 | Cc1cc(C)c2nc(N3CCCC3)c(C#N)cc2c1 | 31.6 µM (active) | –
31 | Cn1c(NC(=O)c2ccc3c(c2)OCO3)cc(=O)n(C)c1=O | inactive | –
32 | Cc1nc2cnc(N3CCNCC3)nc2n(Cc2ccc(F)cc2)c1=O | 25.1 µM (active) | –
33 | COc1ccc(CC(=O)Nc2ccc(-c3nnc(-c4ccc(C)cc4)o3)cc2)cc1 | 2.51 µM (active) | –
34 | Cc1cc(NS(=O)(=O)c2ccccc2)no1 | inactive | –
35 | CCOc1ccccc1NC(=O)c1cc(S(=O)(=O)N2CCC3(CC2)OCCO3)ccc1F | inactive | –
36 | CN1CCN(Cc2nc3c(c(=O)n(C)c(=O)n3C)n2Cc2cccc3ccccc23)CC1 | inactive | –
37 | Cc1ccc2c(NC(=O)C3CC3)cccc2n1 | inactive | –
38 | CCOc1ccc(CNC(=O)C2CCC(=O)N2C2CCCC2)cc1OC (stereo not given) | inactive | –
39 | COc1ccc(Cn2cccc(NC(=O)Nc3ccc(C#N)cc3)c2=O)cc1 | 15.8 µM (active) | –
40 | COc1ccc(C(=O)N2CCC(C(=O)Nc3cccc(C)c3)CC2)cc1OC | inactive | –
41 | Cc1cc(C(F)(F)F)nn1CC(=O)N1CCCC1 | inactive | –
42 | COc1ccc2[nH]c(=O)c(CN(CC3CCCO3)C(=O)Nc3ccccc3)cc2c1 (stereo not given) | 25.1 µM (active) | –
43 | CN(Cc1ccccc1)c1nc2c(c(=O)[nH]c(=O)n2C)n1CCSc1nc2ccccc2[nH]1 | inactive | –
44 | CCC(c1nnnn1Cc1ccccc1)N(Cc1cc2cc(OC)ccc2[nH]c1=O)CC1CCCO1 (stereo not given) | inactive | –
45 | Cn1c(CNC(=O)C(C)(C)C)nc2ccccc21 | inactive | –
46 | OC(COc1cccc(OCC(O)CN2CCCC2)c1)CN1CCCC1 (stereo not given) | inactive | –
47 | O=c1c(-c2ccc(F)cc2)nc2cnc(N3CCNCC3)nc2n1Cc1cccs1 | inactive | –
48 | COc1cccc(-c2nc(S(=O)(=O)c3ccccc3)c(N3CCOCC3)o2)c1 | inactive | –
49 | O=C(CN1C(=O)CCS(=O)(=O)c2ccccc21)NCc1ccc(F)cc1 | inactive | –
50 | O=C(Cn1cc2c(n1)CCCCC2)NCCN1CCOCC1 | inactive | –
51 | CC(C)(C)c1cc(C(=O)NCc2cccnc2)ccn1 | inactive | –
52 | CC(NC(=O)CN1CCN(Cc2ccc(Cl)cc2)C1=O)c1ccc2c(c1)OCCO2 (stereo not given) | inactive | –
53 | Cn1c2c(c(=O)n(C)c1=O)C(c1ccc(O)cc1)Nc1ccccc1O2 (stereo not given) | inactive | –
54 | Cc1ccc(Cn2c(NC(=O)c3ccco3)nc3ccccc32)cc1 | 15.8 µM (active) | –

Row | Compound | Potency | activity change, negative = inhibition
55 | O=C(O)CN(Cc1ccco1)S(=O)(=O)c1ccc(F)cc1 | inactive | –
56 | C=CC(=O)OCCOCCOCCOCCOC(=O)C=C | inactive | –
57 | CC(C)Cn1c(N)c(C(=O)NCc2cccs2)c2nc3ccccc3nc21 | 15.8 µM (active) | –
58 | COC(=O)C(C)Sc1ccc2nnc(-c3cccc(F)c3)n2n1 (stereo not given) | 25.1 µM (active) | –
59 | O=c1cc(CO)oc(CN2CCC(Cc3ccccc3)CC2)c1O | inactive | –
60 | Cc1c(C)c2cc3c4c(oc3c(C)c2oc1=O)CCCC4 | inactive | –
61 | COC(=O)[C@@]1(Cc2ccc(OC)cc2)[C@H]2c3cc(C(=O)N4CCCC4)n(Cc4ccc(C(F)(F)F)nc4)c3C[C@H]2CN1C(=O)c1ccccc1 | inactive | –
62 | c1ccc(CSc2nnc(-c3ccco3)c(-c3ccco3)n2)cc1 | 10 µM (active) | –
63 | CCOC(=O)CSc1nnc(CNC(=O)Cc2ccccc2)n1-c1ccccc1OC | inactive | –
64 | CCCCCC(=O)Nc1ccc2oc(-c3ccncc3)nc2c1 | 31.6 µM (active) | –
65 | CCc1c(C)sc(NC(=O)c2ccc(Br)o2)c1C(=O)OC | 31.6 µM (active) | –
66 | CO/N=C(\C(=O)N[C@@H]1C(=O)N2C(C(=O)O)=C(COC(C)=O)CS[C@H]12)c1csc(N)n1 (stereo in doubt) | inactive | –
67 | COCC(C)N=CC1=C(O)CC(C)(C)CC1=O (stereo not given) | inactive | –
68 | O=S(=O)(CCc1nc2ccccc2o1)c1ccc(Cl)cc1 | inactive | –
69 | Fc1ccc(-c2nnc(CSc3nnc(-c4ccc5c(c4)OCO5)o3)o2)cc1 | inactive | –
70 | O=C(CN1CCN(C(=O)c2ccco2)CC1)Nc1ccc(Cl)c(C(F)(F)F)c1 | inactive | –
71 | CO[C@H]1COC(=O)[C@H](Cc2ccccc2)NC(=O)C/C=C\[C@@H](C)[C@H](OC)COC(=O)C/C=C\[C@@H]1C | – | -5.43% [at 11.4 µM]
72 | COc1ccc(CCC(=O)c2c(O)cc(OC3OC(CO)C(O)C(O)C3O[C@@H]3OC(C)C(O)C(O)C3O)cc2O)cc1O (stereo not given in full) | inactive | –
73 | CC(C)(O)CCC(O)[C@@](C)(O)C1CC[C@]2(O)C3=CC(=O)C4CC(O)C(O)C[C@]4(C)C3CC[C@]12C (stereo not given in full) | inactive | –
74 | CCc1nc2ccccc2n(CCOCCOCCn2c(=O)c(CC)nc3ccccc32)c1=O | inactive | –
75 | COc1cc(-c2nc(S(=O)(=O)c3ccc(Cl)cc3)c(N(C)C)o2)cc(OC)c1OC | inactive | –
76 | O=c1c2[nH]c3ccc(Cl)cc3c2ncn1Cc1ccccn1 | inactive | –
77 | CCn1nnc(NC(=O)c2cc(Cl)c(OC)c(Cl)c2)n1 | inactive | –
78 | COc1ccc(CC(=O)Nc2ccc(-c3nnc(-c4ccccc4)o3)cc2)cc1 | 12.6 µM (active) | –
79 | Cc1ccc(F)cc1NC(=O)c1ccc2c(c1)OCO2 | inactive | –
80 | Nc1ncn(C2OC(CO)C(O)C2O)c(=O)n1 (stereo not given) | inactive | –
81 | COCCn1c(=O)c(-c2cccs2)nc2cncnc21 | 25.1 µM (active) | –

Row | Compound | Potency | activity change, negative = inhibition
82 | COCCCn1c2nc3ccccc3nc2c2c(=O)n(Cc3ccc(Cl)cc3)c(C)nc21 | 2 µM (active) | –
83 | CC(=O)OCC(=O)[C@@]1(O)CC[C@@H]2[C@H]3CCC4=CC(=O)C=C[C@]4(C)[C@]3(F)[C@@H](O)C[C@@]21C | inactive | –
84 | O=C(CN1C2CCC1CC(NC(=O)C1CC1)C2)NCc1ccccc1 (stereo not given) | inactive | –
85 | C[C@]12C=CC(=O)C=C1CC[C@@H]1[C@@H]2C(=O)C[C@@]2(C)[C@H]1CC[C@]2(O)C(=O)CO | 15.8 µM (active) | –
86 | CCCCn1c(SCC(=O)NCC2CCCO2)nc2ccc(N3CCOCC3)cc2c1=O (stereo not given) | 31.6 µM (active) | –
87 | CCn1c(COc2ccccc2)nnc1SCC(=O)Nc1ccc2c(c1)OCCO2 | inactive | –
88 | COc1ccc(/C=C/NC(=O)c2ccc(OC)cc2)cc1 | – | 7.09% [at 11.4 µM]
89 | CCCn1c(SCC(=O)c2ccc3c(c2)OCCO3)nnc1C(C)C | inactive | –
90 | CC(=O)Nc1ccc(N2CCOCC2)c(C(=O)Nc2cccc(C)c2)c1 | inactive | –
91 | CC1C(c2ccccc2)=[N+]([O-])C2(CCCC2)N1O (stereo not given) | inactive | –
92 | Cc1c2cn[nH]c(=O)c2c(C)n1Cc1ccc(F)cc1 | inactive | –
93 | Cn1c(=O)cc(SCC(=O)N2CCCC2)c2cc(Cl)ccc21 | inactive | –
94 | c1ccc(CCN2CCN=C2Cc2ccccc2)cc1 | – | 7.62% [at 11.4 µM]
95 | CCOc1ccc2nc(NCCNS(=O)(=O)c3ccccc3)c(C#N)cc2c1 | 25.1 µM (active) | –
96 | Cc1nc2ccc(NC(=O)N3CCC(c4ccccc4)C3)cc2nc1C (stereo not given) | 25.1 µM (active) | –
97 | Cc1ccc(C(=O)N2CCCCCC2)cc1Br | inactive | –
98 | CCCOc1ccccc1C1CC(=O)Nc2cc3c(cc21)OCO3 (stereo not given) | inactive | –
99 | O=C(NCCc1ccc(Cl)cc1)C1CC(=O)N(C2CCCCC2)C1 (stereo not given) | inactive | –
100 | COC(=O)c1ccc(/C=N\n2c(C)nnc2C)cc1 | inactive | –
101 | Cc1c(NC(=O)C(C)OC(=O)c2cc3c4ccccc4n(C)c3s2)c(=O)n(-c2ccccc2)n1C (stereo not given) | 3.98 µM (active) | –
102 | c1cncc(CNc2ccnc(-c3ccc4c(c3)OCO4)n2)c1 | 20 µM (active) | –
103 | CCn1c(=N)c(S(=O)(=O)c2ccc(F)cc2)cc2c(=O)n3ccccc3nc21 | inactive | –
104 | O=C(Nc1nc(-c2ccncc2)cs1)C1COc2ccccc2O1 (stereo not given) | 31.6 µM (active) | –
105 | CC(C)[C@H]1CC[C@@H](C)C[C@H]1O | inactive | –
